# Records with an inconclusive call do not appear. Active and inactive are the calls of the source. Unless noted, how the calls were made is not given here.
# Tests used:
# [1] = hit retest on RPL19A-GFP reporter strain – cell-based, S. cerevisiae, flow cytometry, cherry picks, mother/daughter gates, confirmation (AID 2270;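 active means GFP response below 50% of the DMSO control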); settings: 3 h, at 10 µM, stronger effect = lower value, 100 = same GFP as DMSO wells
# [2] = yeast TOR pathway reporter LAP4-GFP change – cell-based, cherry picks, flow cytometry, mother/daughter gates, confirmation (AID 2271;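 active means GFP response above 150% of the DMSO control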;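 further: ratio of sample to DMSO plate mean so 100% equals DMSO level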); settings: S. cerevisiae LAP4-GFP strain, 3 h, at 10 µM, stronger effect = higher value
# [3] = TOR pathway CIT2 reporter hit retest – S. cerevisiae, GFP fusion, cherry picks, mother/daughter gates, confirmation (AID 2274;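 active means GFP response above 150% of the DMSO level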); settings: S. cerevisiae CIT2-GFP strain, flow cytometry, 3 h, at 10 µM, stronger effect = higher value
# [4] = rapamycin-like changes in RPL19A-GFP expression – cell-based, S. cerevisiae, multiplex flow cytometry, primary screen (AID 1862; in the data active means percent of DMSO control GFP below about 86%;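 further: lower values mimic rapamycin by blocking the RPL19A rise seen in DMSO cells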); settings: S. cerevisiae RPL19A-GFP strain, flow cytometry fluorescence, 3 h; at 10 µM; stronger effect = lower value
# [5] = TOR pathway GLN3 branch reporter MEP2-GFP changes – S. cerevisiae, multiplex flow cytometry, primary screen (AID 1867;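 active means GFP response, as percent of the DMSO control, above the screen-wide mean plus 3 SD, about 139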;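 further: median GFP channel fluorescence of barcode-gated MEP2-GFP cells measured by flow cytometry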); settings: S. cerevisiae MEP2-GFP strain, 3 h, at 10 µM, stronger effect = higher value
# [6] = TOR pathway RTG branch CIT2 reporter changes – S. cerevisiae, GFP fusion, multiplex flow cytometry, primary screen (AID 1870;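 active means percent response above a set limit, the screen-wide mean plus 3 SD, cut at about 130% in these data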;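 further: barcoded CIT2-GFP strain pooled with four other GFP strains with rapamycin as positive control; median GFP fluorescence per well over plate mean of DMSO wells so 100% = DMSO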); settings: S. cerevisiae CIT2-GFP expression, 3 h, at 10 µM, stronger effect = higher value
# [7] = TOR pathway LAP4-GFP level changes – S. cerevisiae, multiplex flow cytometry, primary screen (AID 1873;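 active means GFP signal, as percent of the solvent control, above the screen mean plus 3 SD, about 149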); settings: S. cerevisiae LAP4-GFP expression, 3 h, at 10 µM, stronger effect = higher value
# [8] = reduced mouse 2C T cell binding to pMHC/ICAM-1 vesicles – MLPCN validation set, flow cytometry, LFA-1/ICAM-1 modulator project, pilot screen (AID 2523;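 active means response below a set limit, under 55% cells CD8-positive and vesicle-bound, and CD8 cells' 90th-percentile brightness under 279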;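 on vesicle binding response: mean PE anti-B7-1 fluorescence of CD8+ cells relative to row control; 100% = QL9-loaded vesicles with DMSO vehicle in the same plate row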); settings: 2C mouse CD8+ T cells, at 7 µM, stronger effect = lower value; double positive events: measured here: CD8+/vesicle+ event percentage
# [9] = target: Integrin beta-1 (Homo sapiens) + Integrin alpha-4 (Homo sapiens) (UniProt P13612+P05556); experiment: alpha4beta1 integrin LIBS antibody binding reduction – U937 cells, HUTS-21 mAb, flow cytometry, validation set, VLA-4 allosteric modulator project, pilot screen (AID 2674;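 active means inhibition above 50%, about 3 SD of the validation set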;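 further: antibody binding induced by the VLA-4 ligand LDV present at three times its Kd; 0% = LDV ligand with antibody and no compound and 100% = antibody without LDV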); settings: HUTS-21 LIBS mAb binding, at 6.7 µM, stronger effect = higher value
# [10] = calorie-restriction mimetic ROS inhibitors, yeast – validation compound set, pilot screen (AID 2706;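 active means superoxide response below 65% of plate, a cut near 3 SD across the whole screen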;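 further: yeast exposed to compound for one week at 30 degrees C before staining; 100% = mean of all compound wells on the same plate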); settings: S. cerevisiae aging, superoxide DHE fluorescence; at 10 µM; stronger effect = lower value
# [11] = target: Beta-adrenergic receptor kinase 1 (Homo sapiens) (UniProt P25098); experiment: GRK2 binders displacing RNA aptamer, biochemical, validation, human GRK2, bead flow cytometry (AID 488806;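 active means aptamer binding inhibition above 30%, about 3 SD of noise from non-fluorescent compounds; inactive means inhibition at or below 30%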); settings: bead-bound GRK2, FAM-aptamer displacement, at 10 µM, stronger effect = higher value
# [12] = target: AP-2 complex subunit beta (Homo sapiens) (UniProt P63010); experiment: beta-arrestin/AP2 interaction blockers – biochemical, validation set, GST-AP2 beads, flow cytometry, pilot screen (AID 504541;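 active means inhibition above 54%, about 3 SD of non-fluorescent compounds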;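 further: AP2 carries R879A mutation and is captured from E. coli lysate; bead-bound FITC arrestin peptide fluorescence measuring arrestin peptide binding to AP2; 0% = DMSO wells and 100% = excess unlabeled arrestin peptide control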); settings: FITC arrestin peptide, at 10 µM, stronger effect = higher value
# [13] = cytosolic pH regulators acting via V-ATPase – S. cerevisiae, pHLuorin, HTS validation (AID 504600; in the data active means response above about 15%;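 further: plate controls were DMSO for no effect and reference compound for full effect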); settings: V-ATPase proton transport, at 10 µM, stronger effect = higher value
# [14] = test system: anti-desmoglein-3 scFv antibody binding to human DSG3; experiment: blockers of pathogenic pemphigus antibody–desmoglein-3 binding – biochemical, validation compound set, bead-based, flow cytometry, pilot screen (AID 588368;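 active means binding below the plate cutoff, the plate median minus 3 SD, with a reading above zero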;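 further: signal is the median channel fluorescence of bead-bound GFP antibody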); settings: Protein G beads, DSG3-Fc, scFv-GFP binding, at 10 µM, stronger effect = lower value
# [15] = test system: Botulinum neurotoxin type F light chain protease (Clostridium botulinum); experiment: Clostridium botulinum type F light chain protease inhibitors, microsphere substrate cleavage, validation (AID 588459); settings: multiplex microsphere protease substrate cleavage assay, flow cytometry; at 10 µM; stronger effect = higher value
# [16] = target: Botulinum neurotoxin type A (Clostridium botulinum) (UniProt P0DPI0); experiment: BoNT/A light chain protease inhibitors, biochemical, multiplex microsphere flow cytometry, validation set (AID 588460); settings: at 10 µM, stronger effect = higher value
# [17] = target: Lethal factor (Bacillus anthracis) (UniProt P15917); experiment: Bacillus anthracis lethal factor inhibition, microsphere flow cytometry protease assay, validation at 10 µM (AID 588461); settings: multiplex microsphere protease cleavage assay, stronger effect = higher value
# [18] = Nile Red efflux blockade in pump-expressing yeast – validation compound set, multiplex, phenotypic, pilot screen (AID 588506;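 active means efflux inhibition above 0.42, the validation set average plus 4 SD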;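 further: Nile Red retained in cells so higher fluorescence means more efflux inhibition; 0 = negative control wells and 1 = enniatin B 25 µM full block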); settings: S. cerevisiae pump-expressing triplex, Nile Red efflux flow cytometry; at 10 µM; stronger effect = higher value
# [19] = target: ATP-binding cassette sub-family B member 6 (Homo sapiens) (UniProt Q9NP58); experiment: blockers of ABCB6-driven porphyrin uptake – K562-ABCB6 cells, flow cytometry, validation set, pilot screen (AID 588550;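 active means inhibition above the screen-wide mean plus 3 SD, about 51%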;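 further: 0% = DMSO wells and 100% = benzethonium chloride 70 µM positive control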); settings: K562-ABCB6 porphyrin accumulation, 1 h, at 10 µM, stronger effect = higher value
# [20] = AML differentiation inducers, ER-HoxA9 marrow cells – cell-based, GFP/MAC1 double positive, flow cytometry, validation set, primary screen (AID 588685;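 active means differentiation response of at least 50%, scaled between solvent and reference control, from cells with both markers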;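 further: compound exposure lasts four days before antibody staining and flow analysis; 0% = DMSO wells and 100% = 5 µM fulvestrant positive control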); settings: stronger effect = higher value
# [21] = measured here: daughter cell gate
# [22] = measured here: mother cell gate
# [23] = measured here: daughter cell gate response
# [24] = measured here: mother cell gate response
compound,measurement,setting,value
O=c1[nH]c(=S)n(-c2ccccc2)c(O)c1/C=N/N1CCOCC1,GFP response vs DMSO,[1],102% (inactive)
same,GFP response vs DMSO,[1]; [21],103%
same,GFP response vs DMSO,[1]; [22],102%
same,GFP response relative to DMSO,[2],95.7% (inactive)
same,GFP response relative to DMSO,[2]; [23],97.5%
same,GFP response relative to DMSO,[2]; [24],96.2%
same,"GFP response, % of DMSO",[3],100% (inactive)
same,"GFP response, % of DMSO",[3]; [21],103%
same,"GFP response, % of DMSO",[3]; [22],99.3%
Nc1ccc(N=Nc2ccccc2)cc1,GFP response vs DMSO,[1],98.4% (inactive)
same,GFP response vs DMSO,[1]; [21],98.4%
same,GFP response vs DMSO,[1]; [22],96.2%
same,GFP response relative to DMSO,[2],110% (inactive)
same,GFP response relative to DMSO,[2]; [23],106%
same,GFP response relative to DMSO,[2]; [24],111%
same,"GFP response, % of DMSO",[3],100% (inactive)
same,"GFP response, % of DMSO",[3]; [21],93.8%
same,"GFP response, % of DMSO",[3]; [22],99.3%
O=c1[nH]c(=O)n(Cc2ccc(F)cc2)c(O)c1C=NCCN1CCCCC1,GFP response vs DMSO,[1],96.9% (inactive)
same,GFP response vs DMSO,[1]; [21],97%
same,GFP response vs DMSO,[1]; [22],94.8%
same,GFP response relative to DMSO,[2],95.3% (inactive)
same,GFP response relative to DMSO,[2]; [23],94.4%
same,GFP response relative to DMSO,[2]; [24],94.4%
same,"GFP response, % of DMSO",[3],95.8% (inactive)
same,"GFP response, % of DMSO",[3]; [21],97.6%
same,"GFP response, % of DMSO",[3]; [22],94.9%
CC12CN3CC(C)(CN(C1)C3c1cccnc1)C2=O (stereo unspecified),percent of DMSO control GFP,[4],95.2% (inactive)
same,GFP response vs DMSO,[5],117% (inactive)
same,percent response of DMSO control,[6],97.9% (inactive)
same,GFP response vs DMSO,[7],81.4% (inactive)
same,double positive events,[8],58%
same,vesicle binding response,[8],174% (inactive)
same,inhibition,[9],8.4% (inactive)
same,superoxide response (% of plate),[10],108% (inactive)
same,aptamer binding inhibition,[11],4% (inactive)
same,inhibition,[12],-8.61% (inactive)
same,response,[13],0.14% (inactive)
same,binding (% of control),[14],95.4% (inactive)
same,inhibition,[15],-1.6% (inactive)
same,inhibition,[16],0.6% (inactive)
same,inhibition,[17],9.9% (inactive)
same,efflux inhibition (fraction of control),[18],0.3 (inactive)
same,inhibition,[19],7% (inactive)
same,differentiation response,[20],-3.28% (inactive)
CCN(CC)c1ccc(C=C2C(=O)NC(=S)NC2=O)cc1,GFP response vs DMSO,[1],94.7% (inactive)
same,GFP response vs DMSO,[1]; [21],90.2%
same,GFP response vs DMSO,[1]; [22],90%
same,GFP response relative to DMSO,[2],128% (inactive)
same,GFP response relative to DMSO,[2]; [23],116%
same,GFP response relative to DMSO,[2]; [24],131%
same,"GFP response, % of DMSO",[3],94.4% (inactive)
same,"GFP response, % of DMSO",[3]; [21],95.8%
same,"GFP response, % of DMSO",[3]; [22],84.8%
COc1ccc(N2C(=O)/C(=C/c3ccco3)C(=O)NC2=S)cc1,GFP response vs DMSO,[1],97.4% (inactive)
same,GFP response vs DMSO,[1]; [21],102%
same,GFP response vs DMSO,[1]; [22],91.4%
same,GFP response relative to DMSO,[2],91.4% (inactive)
same,GFP response relative to DMSO,[2]; [23],94.1%
same,GFP response relative to DMSO,[2]; [24],94.2%
same,"GFP response, % of DMSO",[3],91.3% (inactive)
same,"GFP response, % of DMSO",[3]; [21],103%
same,"GFP response, % of DMSO",[3]; [22],83.7%
O=C1C=Cc2ccccc2C1=O,percent of DMSO control GFP,[4],102% (inactive)
same,GFP response vs DMSO,[5],116% (inactive)
same,percent response of DMSO control,[6],116% (inactive)
same,GFP response vs DMSO,[7],89.1% (inactive)
same,double positive events,[8],43.3%
same,vesicle binding response,[8],71.6% (active)
same,inhibition,[9],-65.3% (inactive)
same,superoxide response (% of plate),[10],129% (inactive)
same,aptamer binding inhibition,[11],2% (inactive)
same,inhibition,[12],8% (inactive)
same,response,[13],1.9% (inactive)
same,binding (% of control),[14],109% (inactive)
same,inhibition,[15],-1.2% (inactive)
same,inhibition,[16],1.7% (inactive)
same,inhibition,[17],1.9% (inactive)
same,efflux inhibition (fraction of control),[18],-0.09 (inactive)
same,inhibition,[19],7% (inactive)
same,differentiation response,[20],5.73% (inactive)

# Reference: PubChem BioAssay
